Key:
Assay in all cases: PBM binding z-score (relative to random genomic background probes); higher = stronger binding; sequences stand for … in GC…GCGATTGACAGCGTAGAATGAAGG
[1] = test system: RARb homodimer (NR concentration 270 nM)
Outline: (§1)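 Custom Agilent 4×180K protein-binding microarrays carried double-stranded probes. Their 34-nt variable regions held direct-repeat seeds, single-nucleotide variants, half-site ablations and random human genomic background sequences. Arrays were incubated 1 h with ligand-free nuclear receptor dimers in PBS pH 7.4, 2% milk, 0.02% Triton X-100, 1 mM DTT, 0.2 mg/mL BSA and 0.4 mg/ml salmon testes DNA. Antibodies against each partner (one per run) detected binding, and scanned fluorescence was regression-normalized. Binding z-scores use random background probes as reference.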

[2] = test system: RARg:RXRa (NR concentration 270 nM, RXRa partner concentration 90 nM)
Outline: as §1

[3] = test system: RARg homodimer (NR concentration 270 nM)
Outline: as §1

[4] = test system: RXRa DBDmut IVT, anti-RXR (DBD mutation: RXRa K156A/R161A, NR concentration 90 nM)
Outline: as §1

[5] = test system: RXRa homodimer (NR concentration 180 nM)
Outline: as §1

[6] = test system: THRa:RXRa (NR concentration 90 nM, RXRa partner concentration 90 nM)
Outline: as §1

[7] = test system: THRa homodimer (NR concentration 90 nM)
Outline: as §1

[8] = test system: VDR:RXRa (NR concentration 270 nM, RXRa partner concentration 90 nM)
Outline: as §1

[9] = test system: VDR homodimer (NR concentration 270 nM)
Outline: as §1

Row | Sequence | PBM binding z-score [1] | PBM binding z-score [2] | PBM binding z-score [3] | PBM binding z-score [4] | PBM binding z-score [5] | PBM binding z-score [6] | PBM binding z-score [7] | PBM binding z-score [8] | PBM binding z-score [9]
1 | AGAACGAGGGCACGCTGAGTTGATACCAGAGTAG | 1.13 | 1.91 | 2.16 | 1.46 | 1.44 | 1.74 | 0.271 | 2.23 | 1.98
2 | TCTCGGAGGACACGAAGGTGAGAGCTTTCCAGAG | 1.24 | 0.731 | 1.55 | 0.225 | 0.152 | 1.48 | 0.357 | -0.377 | -0.501
3 | CGAACTAGGTCATCCAGGACAGTGAGTACATTGA | 3.03 | 4.04 | 5.08 | 2.58 | 3.02 | 3.65 | 2.14 | 5.02 | 4.1
4 | CCAGACAGGTGAGAATGTAACTCAGCCTCGATTA | -0.0133 | 0.273 | 0.342 | 0.0123 | 0.179 | -0.103 | -0.12 | -0.0872 | -0.0924
5 | CCGAGTATGTTATGGGGCATTCAGGCAACGGTGA | 0.485 | 0.112 | 0.276 | 0.833 | 0.294 | 0.302 | 0.125 | -0.0094 | 0.00991
6 | CCTACCGGGCCATTCAGAGGTCATTGATCATATG | 4.14 | 4.98 | 3.36 | 0.918 | 3.86 | 3.65 | 1.73 | 4.24 | 4.05
7 | CGTCCATGGTCAGCAGGTCAGTGAAAGCGACGTG | 2.46 | 1.81 | 2.05 | -0.144 | 0.937 | 0.887 | -0.0849 | 0.0484 | -0.456
8 | CGAACTAGGTCTTTGACAGGACAGTGAATAGTAA | 0.139 | 0.112 | 0.193 | 0.262 | -0.252 | 0.309 | -0.0353 | -0.318 | -0.305
9 | AGAATGAGGTTACCGAAGATCAGGGAAACGCTTG | 0.586 | 2.27 | 1.76 | 1.5 | 2.87 | 3.05 | 0.672 | 1.53 | 0.193
10 | CCTGCTAGGACATGGTCAGCTAATCTACAGTATG | -0.2 | -0.204 | 0.478 | 0.385 | -0.656 | 0.568 | -0.28 | -0.684 | -0.547
11 | CCGAGTAGGTTATGGGGCAATCAGGCAACGGTGA | 1.16 | 0.738 | 0.689 | -0.315 | 0.867 | 0.602 | 0.263 | 0.00491 | 0.0803
12 | AATAGCAGGCCAAGGGTCACTCAAGATTAGTCCG | 3.86 | 4.1 | 3.92 | 0.264 | 4.46 | 2.8 | 0.187 | 2.92 | 1.06
13 | GTACCAAGGTGAATAGGTCATTGATGAGTAGGCG | 3.98 | 4.79 | 3.34 | -0.0633 | 3.5 | 2.82 | 0.757 | 2.24 | 0.849
14 | TCTTGTAGATCAGCAGGTTAAGAGAGCTGGCCAA | -0.156 | -0.1 | -0.407 | 0.292 | 0.367 | -0.0987 | -0.325 | 0.132 | -0.364
15 | CGTCCAAGGTCATAGGTCAGTGAAGAGATGACGG | 4.84 | 6.97 | 6.86 | 3.61 | 8.18 | 4.31 | 2.65 | 5.32 | 3.51
16 | AGAACGAGGGCACGCTGTGTTGATAGCAGAGTAG | 1.05 | 1.82 | 2.12 | 1.76 | 1.23 | 1.53 | -0.0988 | 0.783 | 0.651
17 | ATATGTAGGTTAACGGGTCATTCAGTTTGCGCAT | 2.84 | 3.21 | 2.62 | 1.46 | 3.46 | 2.27 | 0.71 | 5.16 | 2.56
18 | TCTTGTAGATCAACAGGAGGTTAAGAAAGATCGA | 0.548 | 0.934 | 0.306 | 0.35 | 0.762 | 0.782 | -0.703 | 0.453 | -0.387
19 | TTACCAATGTGAAGGTCGTTGATCCCTCTGTAGA | 1.25 | 0.262 | 0.216 | 0.586 | 1.05 | 0.82 | 0.201 | 1.17 | 1.04
20 | ACTAGTTGGTCAGCTGAGGTCACACATAATTCGG | 4.45 | 4.1 | 4.13 | 1.13 | 3.93 | 4.88 | 5.2 | 4.49 | 3.19
21 | ATATCTAGGTAAAGTTCAGTGAAAGATCGATAGA | 2.45 | 2.04 | 2.43 | 1.6 | 1.53 | 1.33 | 0.34 | 1.53 | 1.78
22 | ATCGAAGGGTCGTGAGGTGAGTATACAGAAAGGC | 2.09 | 3.05 | 2.55 | 0.87 | 3.4 | 2.84 | 1.51 | 2.38 | 0.783
23 | TCTATTAGTTGATTAGGGCGACCGAAACAGCGGA | 0.492 | 0.141 | 0.348 | 1.14 | 0.378 | 0.191 | 0.249 | 0.776 | 0.212
24 | CCTGCTGGGCCACGAAAGGTCATTGATTCAGTGA | 4.56 | 4.89 | 4.55 | 0.711 | 5.39 | 3.87 | 0.572 | 4.08 | 2.37

Row | Sequence | PBM binding z-score [1] | PBM binding z-score [2] | PBM binding z-score [3] | PBM binding z-score [4] | PBM binding z-score [5] | PBM binding z-score [6] | PBM binding z-score [7] | PBM binding z-score [8] | PBM binding z-score [9]
25 | AGAATGAGGTTAGGATCAGGGAAACAGAATACAT | 1.09 | 1.15 | 0.965 | 0.213 | 1.37 | 2.13 | 0.948 | 0.51 | 0.389
26 | TCTATTAGTTGAAGGGGAACCGACGAGTCCGTTT | 0.0488 | 0.44 | 0.17 | 2.05 | 0.673 | 0.226 | 0.565 | 1.13 | 1.61
27 | GCGACTGGGGCATCAGCAGCTTACCATAACTTAA | -0.217 | -0.328 | -0.193 | 0.178 | -0.47 | -0.225 | -0.422 | -0.708 | -0.429
28 | CATACAGGGTCAGCTATGCCAGAGTAGGGACGGC | 2.98 | 4.2 | 4.27 | 1.55 | 4.14 | 2.75 | 0.818 | 2.78 | 1.06
29 | ATCTCTACGTAACAAGTTCAGTGAAAGAGAGGAC | 1.68 | 0.999 | 1.24 | 0.873 | 0.659 | 1.07 | 0.629 | 1.38 | 2.6
30 | CCGACTGGGGCAAGGCTACCATAACGCACAGCCA | 0.53 | 0.348 | 0.614 | -0.842 | 0.0101 | -0.203 | -0.4 | -0.501 | -0.136
31 | TCTAGCCGGCCAGAGGGTCACTCAAGAGGTACGG | 2.6 | 2.42 | 2.26 | -0.0421 | 2.31 | 1.44 | -0.64 | 1.41 | -0.169
32 | CGTCCAAGGTCAGCAGGACAGTGAAAGCGACGTG | 3.89 | 5.05 | 6.09 | 2.33 | 3.68 | 3.72 | 1.9 | 2.42 | 0.589
33 | GCATATAGGTAATACAAGGTGTAAGTCCGATTGT | -0.384 | -0.0828 | 0.241 | 0.314 | 0.0841 | 1.3 | -0.232 | -0.12 | -0.121
34 | CCGACTGGGGCAGAAAGGTAACCATACCATCCGG | 0.454 | 0.234 | 0.586 | -1.12 | 0.166 | 0.0799 | -0.606 | -0.526 | -0.291
35 | CGAACTAGGTCATCCCGGACAGTGAATACATTGA | 2.84 | 3.68 | 4.66 | 2.33 | 2.6 | 2.86 | 1.4 | 3.63 | 1.91
36 | ATCTCTAGGTAAAAGTTCAGTGACTCCCGAGGAT | 2.46 | 2.04 | 2.16 | 0.624 | 1.75 | 1.32 | 0.142 | 1.71 | 1.69
37 | TGGAGTAGGTTACCAATGGGGCATTCAGCTTTCT | 1.16 | 1.4 | 0.805 | -0.418 | 0.605 | 0.403 | -0.198 | 0.293 | -0.00533
38 | CAAACTAGTTCACGAAAGGTCAAAGTCGAATGAC | 5.1 | 6.68 | 6.48 | 3.07 | 7.49 | 4.5 | 1.16 | 6.33 | 4.41
39 | TGGAGTAGGTTAGTCGGGGCATTCAGCCAACATA | 1.41 | 0.219 | 0.355 | -0.608 | 0.023 | 1.48 | 0.985 | 2.43 | 1.24
40 | TCTTGTAGATCAACAGGAGGTTAAGAATGATCGA | 0.596 | 1.13 | 0.374 | 0.333 | 0.964 | 0.774 | -0.347 | 0.56 | 0.202
41 | CAAACTAGGTCACAAAGGTCAAAGTCCGTGCGTA | 5.75 | 7.55 | 8.33 | 3.46 | 8.41 | 4.52 | 2.58 | 7.28 | 6.7
42 | CGAACTAGGTCAAGCACAGTGAATCTCCGCACGC | 2.96 | 4.27 | 4.61 | 1.82 | 2.84 | 2.72 | 1.27 | 1.43 | 0.357
43 | CGAACTAGGTCAAGGACAGTGAATCTCCGCACGC | 3.01 | 3.95 | 4.49 | 1.42 | 2.57 | 3.25 | 2.14 | 1.32 | 0.847
44 | CGAACTAGGACAGAACAGGACAGTGAAGGATGAT | 0.214 | 0.299 | 0.538 | -0.164 | 0.23 | 0.492 | -0.221 | -0.358 | -0.157
45 | GGAACGAGCGCATTCGAGTTGATAGCATGGCGAT | -0.974 | -0.544 | -0.227 | 0.0101 | -0.607 | -0.857 | -1.27 | -0.761 | -0.406
46 | CGTGAAAGTTCAAGGTAACGTAACAGAAAGCAGC | 3.23 | 5.05 | 5.85 | 4.44 | 4.04 | 3.07 | 0.878 | 3.81 | 3.01
47 | CGAACTAGGTCATTGACAGCACAGTGAATAGTAA | 2.36 | 3.46 | 4.03 | 2.29 | 2.47 | 2.31 | 0.694 | 2.15 | 1.08
48 | CCTAGCAGGCCAAACTGGGTCACTCAAGGCTTGA | 2.17 | 1.16 | 1.51 | 0.301 | 0.807 | 3.68 | 0.159 | 0.616 | -0.107
